Assay [1] is described as follows: blockers of polyQ-driven CASP3 activation – cell-based (AID 1583). The conditions noted are these: polyglutamine-induced caspase-3 activation, cell assay; stronger effect = higher value;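 tested at 10 µM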.
Assay [2] can be described thus: yeast 75Q aggregation reduction – 75Q-TubU reporter (AID 1593). The following applies: Yeast 75Q polyglutamine aggregation reporter.
Assay [3] is described as follows: restoration of touch response, mutant HTT neurons – whole organism, C. elegans mechanosensory neurons, N-terminal huntingtin (AID 1599). The conditions noted are these: C. elegans polyQ-huntingtin mechanosensory neurons, stronger effect = higher value.
Assay [4] in a line: blockers of cytochrome c efflux from mitochondria – biochemical, purified mitochondria (AID 1603).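 Note: mouse liver mitochondria challenged with calcium chloride; signal normalized to the plate average as 100%.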 The following applies: stronger effect = lower value.
A short description of assay [5]: polyglutamine aggregate formation blockers (AID 1604). The conditions noted are these: polyglutamine-induced protein aggregation inhibition assay; stronger effect = higher value; tested at 2.5 µM.
Assay [6] in a line: glutamate transport activators, MN-1 cells, MN-1 cell line (AID 1612).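 Note: tested at 1 µM final; 0% = mean of DMSO vehicle wells on each plate; positive means more glutamate uptake than control and negative means less.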 The conditions noted are these: MN-1 motor neuron cells, stronger effect = higher value.
Assay [7] is described as follows: 75Q-TubH aggregate inhibition, S. cerevisiae, yeast (AID 1616). The following applies: S. cerevisiae 75Q-TubH polyglutamine aggregation suppression; stronger effect = higher value.
The nature of assay [8]: compounds altering viability of human ES cells (AID 493140; call rule not given here;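 note: cells exposed to compounds for four days before counting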). The following applies: human embryonic stem cell survival screen; stronger effect = higher value.
Assay [9] in a line: signal quenchers or enhancers, Cy5 substrate/SSB – biochemical, NIH Clinical Collection, E. coli SSB, artefact control for HCV NS3 helicase inhibitor project (AID 743268; call rule not given here). The following applies: Cy5-oligo bound E. coli SSB, fluorescence interference.
For assay [10], the system named is Hepatitis C virus NS3 helicase. The experiment in a line: blockers of NS3h binding to DNA – biochemical, fluorescence polarization, NIH Clinical Collection, primary screen (AID 743270; call rule not given here). The conditions noted are these: NS3 helicase binding to Cy5-dT15 DNA, stronger effect = higher value, concentration not given here. On the technique in general: In fluorescence polarisation assays a small probe gives low polarisation when free and higher when bound to something large.

Assay [11] deals with Single-stranded DNA-binding protein (Escherichia coli (strain K12)) (UniProt P0AGE0). Put plainly: SSB-ssDNA binding inhibitors – biochemical, fluorescence polarization, NIH Clinical Collection, counter-screen for HCV NS3 helicase inhibitor project (AID 743271; in the data active = inhibition above about 28%). The following applies: E. coli SSB-DNA binding, stronger effect = higher value, concentration not given here.
Assay [12] in a line: compounds distorting NS3 helicase fluorescence signal – biochemical, NIH Clinical Collection, artefact control for HCV NS3 helicase inhibitor project (AID 743272; call rule not given here;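 note: HCV NS3 helicase with a Cy5 labelled single stranded DNA probe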). The conditions noted are these: fluorescence interference counterscreen, HCV NS3 helicase assay; stronger effect = lower value. A general note: The purpose of a counterscreen is to sort out artefacts and off-target activity.

Assay [13] can be described thus: galactose survival enhancers in mitochondrial complex I cybrids – cell-based, galactose medium, ATP luminescence, primary screen (AID 1645843;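 active = z-score of at least 1.8 in each of two replicates, scored against plate mean and spread of sample wells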;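 note: positive z means more ATP and so rescue of galactose-driven cybrid death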). The conditions noted are these: complex I mutant cybrid cells, 72 h, stronger effect = higher value.
In another assay the test system is R275C. Put plainly: BK channel mutant inhibitors and activators – cell-based, U2OS BacMam, thallium flux, beta subunits, selectivity assay, profiling panel (AID 1259406).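 Note: initial slope of Thallos dye fluorescence rise after thallium is added; log ratio against the mean of 0.3% DMSO vehicle wells on the same plate.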 The following applies: U2OS BacMam BK variants, at 30 µM.
For another assay, the system named is R275C/beta1. Described as above. The following applies: U2OS BacMam BK variants, at 30 µM.
A further assay deals with R275C/beta2Delta. The assay is described as above. The following applies: U2OS BacMam BK variants, at 30 µM.
A further assay concerns R275C/beta4. Described as above. The following applies: U2OS BacMam BK variants, at 30 µM.
In another assay the test system is R275C/Slo1WT/beta2. Described as above. The following applies: U2OS BacMam BK variants, at 30 µM.
Assay [14] can be described thus: viability loss with induced miR-34 in A549 – imaging, A549 dox-inducible miR-34, nuclei and caspase counts, primary screen (AID 1347080;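 active = compounds whose cell count with miR-34 switched on is under 0.7 times the count with it off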). The following applies: A549 miR-34 inducible, Hoechst nuclei count, 48 h.
Where [15] appears, read: stronger effect = lower value, cell number ratio, induced over uninduced.

Where “and” joins values, the source holds several entries; their conditions need not be identical. Identical values can stand only once. For part of these data: Entries with a potency or affinity are not part of this list. Calls of active or inactive are those of the source.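 Rule for the calls, unless noted: active = thallium flux through the channel raised or lowered by more than 3 SD from vehicle-only wells, actives on both sides; inactive = the rest.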

Here are results for seven compounds from PubChem BioAssay.

For orientation: inhibition means the drop in the measured response relative to a control, in per cent. Consider `O=C(O)c1cc(=O)c2c(OCC(O)COc3cccc4oc(C(=O)O)cc(=O)c34)cccc2o1`, for which the inhibition in assay [1] was -4.9%; in [10], -2.27% (inactive); in assay [11], 3.34% (inactive). The compound further gave a score in assay [2] of 1.69. In assay [3], this compound registered a rescue above control of 9.88. For the same compound, in assay [4], the cytochrome c release ratio stood at 0.89. In addition, the inhibition of aggregation in assay [5] was found to be 65.5%. Moreover, in assay [6], the glutamate uptake change is -4.58%. In addition, in assay [7], the aggregation suppression score came out at 1.35. Besides, the survival in assay [8] was 1.67 (inactive). Further, the fluorescence ratio in assay [9] was 1.02 (inactive); in assay [12], 1.03 (inactive). In addition, the z-score in assay [13] is 0.69 (inactive) and 0.68 (inactive). Moreover, the log fold change Tl+ flux was -0.0035 (inactive) with R275C; -0.0241 (inactive) with R275C/beta1; -0.0325 (inactive) with R275C/beta2Delta; -0.125 (inactive) in the assay on R275C/beta4; 0.015 (inactive) with R275C/Slo1WT/beta2.
Turning to `CC(=O)CC(c1ccccc1)c1c(O)c2ccccc2oc1=O` (centres undefined), the inhibition was 17% in [1], -2.27% (inactive) in [10] and -3.53% (inactive) in assay [11]. The score in [2] was found to be 0.72. The same compound came in with a rescue above control in assay [3] of -6.3. In addition, the cytochrome c release ratio in assay [4] was determined as 1.4. The inhibition of aggregation in assay [5] was found to be 68.5%. In addition, the glutamate uptake change in assay [6] was -2.55%. Also, in [7], the aggregation suppression score stood at 0.635. Besides, the fluorescence ratio in assay [9] was 1 (inactive); in assay [12], 0.99 (inactive). The fold change is 0.928 (inactive) and 0.882 (inactive) and 0.918 (inactive) in [14] (setting [15]); 1.54 and 1.82 and 3.53 in assay [14] (measured here: relative caspase fold change +Dox/-Dox). Further, the cell count was 10300 and 5280 and 12200 in [14] (measured here: total cells with miR-34 induction, stronger effect = lower value); 11100 and 5980 and 13300 in assay [14] (measured here: total cells without miR-34 induction). For the same compound, the z-score in assay [13] is 2.31 (active). The log fold change Tl+ flux with R275C was 0.00879 (inactive); in the assay with R275C/beta1 it was -0.0262 (inactive); with R275C/beta2Delta, 0.0436 (inactive); in the assay on R275C/beta4, -0.00201 (inactive); with R275C/Slo1WT/beta2, 0.0306 (inactive).
`CC(C)NCC(O)c1cc(O)cc(O)c1` (centres undefined): the inhibition in [1] is 11.6%; in assay [10] it was -5% (inactive); in [11], -4.29% (inactive). Moreover, the score in assay [2] worked out at 1.21. Further, the rescue above control in assay [3] is -1.18. The cytochrome c release ratio in assay [4] came out at 0.62. Moreover, in [5], the inhibition of aggregation worked out at 83.9%. The glutamate uptake change in [6] is -18.3%. The compound also yielded an aggregation suppression score in [7] of 1.15. In assay [8], the survival is 10.4 (inactive). In addition, the fluorescence ratio in assay [9] was 1.05 (inactive); in [12], 1.02 (inactive). Also, the fold change in [14] (setting [15]) is 1.13 (inactive) and 0.914 (inactive) and 0.836 (inactive). The z-score in [13] is 0.07 (inactive) and 1.61 (inactive). Moreover, the log fold change Tl+ flux with R275C is 0.0473 (inactive); with R275C/beta1, -0.038 (inactive); in the assay on R275C/beta2Delta, 0.0259 (inactive); in the assay on R275C/beta4, 0.0475 (inactive); in the assay with R275C/Slo1WT/beta2 it was 0.0212 (inactive).
As to `CN(C)CCCN1c2ccccc2Sc2ccc(Cl)cc21`, the inhibition in assay [1] was 1.97%; in [10] it was -4.09% (inactive); in assay [11], -1.24% (inactive). Also, the score in [2] came out at 0.97. In addition, the rescue above control in assay [3] was 0. The cytochrome c release ratio in assay [4] stood at 1.17. In addition, the inhibition of aggregation in assay [5] was found to be 35.3%. In addition, the glutamate uptake change in assay [6] came out at 11.9%. Further, the aggregation suppression score in assay [7] was found to be 1.25. Moreover, the survival in assay [8] was 3.17 (inactive). Also, the fluorescence ratio was 1.03 (inactive) in assay [9] and 0.91 (inactive) in [12]. For the same compound, the z-score in [13] was -1.52 (inactive) and -1.29 (inactive) and -1.43 (inactive). Further, the log fold change Tl+ flux in the assay on R275C is -0.0248 (inactive); with R275C/beta1, 0.272 (active); in the assay with R275C/beta2Delta, 0.103 (active); in the assay with R275C/beta4, 0.154 (active); in the assay on R275C/Slo1WT/beta2, -0.0668 (inactive).
In the case of `CC(=O)Nc1nnc(S(N)(=O)=O)s1`, the inhibition in [1] is 12.8%; in assay [10] it was -1.36% (inactive); in assay [11] it was -2% (inactive). This compound also returned a score in [2] of 1.01. Also, the rescue above control in assay [3] was determined as 21.8. For the same compound, in [4], the cytochrome c release ratio came to 0.85. Moreover, in assay [5], the inhibition of aggregation is -6.35%. Also, the glutamate uptake change in [6] worked out at 5.19%. In assay [7], the aggregation suppression score stood at 1.12. Moreover, the survival in [8] is 10.5 (inactive). The fluorescence ratio is 1.01 (inactive) in [9] and 0.98 (inactive) in assay [12]. Besides, the z-score in [13] was 0.625 (inactive) and 0.37 (inactive). Further, the log fold change Tl+ flux with R275C was 0.0184 (inactive); in the assay with R275C/beta1, -0.00169 (inactive); in the assay with R275C/beta2Delta, 0.0403 (inactive); in the assay with R275C/beta4 it was 0.00614 (inactive); in the assay with R275C/Slo1WT/beta2, 0.0491 (inactive).
Regarding `CCCNC(C)C(=O)Nc1ccccc1C` (centres undefined), the inhibition in [1] is 1.52%; in [10], -4.09% (inactive); in [11], -0.48% (inactive). In assay [2], this compound showed a score of 1.18. This compound returned a rescue above control in assay [3] of -3.71. In addition, in [4], the cytochrome c release ratio was found to be 0.7. Besides, the inhibition of aggregation in [5] came to 74.9%. In [6], the glutamate uptake change amounted to 3.66%. Further, the aggregation suppression score in assay [7] turned out to be 1.11. Also, the survival in assay [8] is 13.5 (inactive). Also, the values for the fluorescence ratio in assay [9] and in [12] were 0.103 (active) and 0.97 (inactive), respectively. In addition, the z-score in assay [13] is 0.075 (inactive) and 0.325 (inactive) and 0.175 (inactive). Besides, the log fold change Tl+ flux in the assay with R275C was -0.0216 (inactive); with R275C/beta1 it was -0.0631 (inactive); in the assay with R275C/beta2Delta it was 0.0403 (inactive); with R275C/beta4, -0.00233 (inactive); in the assay on R275C/Slo1WT/beta2 it was 0.0338 (inactive).
On to `OCCN1CCN(CCCN2c3ccccc3Sc3ccc(Cl)cc32)CC1`, for which the inhibition in assay [1] was -20.9%; in assay [10], -2.27% (inactive); in assay [11] it was 1.81% (inactive). This compound showed a score in assay [2] of 0.86. In addition, in assay [4], the cytochrome c release ratio was 1.23. In addition, the inhibition of aggregation in assay [5] was found to be 49%. Besides, the glutamate uptake change in [6] is 5.53%. Besides, in assay [7], the aggregation suppression score was 0.889. Further, the survival in assay [8] is 1.67 (inactive). Also, the fluorescence ratio was 1.01 (inactive) in assay [9] and 0.84 (inactive) in assay [12]. Further, the z-score in [13] was -1.29 (inactive) and -1.32 (inactive). For the same compound, the log fold change Tl+ flux with R275C was -0.201 (active); in the assay with R275C/beta1 it was 0.341 (active); with R275C/beta2Delta, -0.0309 (inactive); with R275C/beta4, 0.17 (active); with R275C/Slo1WT/beta2, -0.0801 (inactive).
